In all, about 5,500 compounds went through this assay and about 2,000 (36%) were called active. About 18% were inconclusive and are not listed. Cut-off read from the data, not from the text of the source: active = normalized growth mostly below about 0.91 (no sharp cut-off); inconclusive = no clear call, values can overlap the other calls; inactive = mostly above about 0.92. The list shows a part of the results.
Assay: chemical genetic growth profiling, strain panel (AID 1159580);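 note: tested at 20 µM; growth read once vehicle control cultures reached saturation at 30 °C; 1 = growth at the plate median or of vehicle wells; lower values mean less growth of the strain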
Details: S. cerevisiae deletion strains, growth OD

Measured: normalized growth

CNc1ncnc2c1ncn2[C@H]1C[C@H](OP(=O)(O)O)[C@@H](COP(=O)(O)O)O1
inactive: locus YAL040C, strain CLN3, active compounds read low 0.995 | locus YCL061C, strain MRC1 (second series), active compounds read low 1.01 | locus YDR363W, strain ESC2, active compounds read low 1 | locus YER002W, strain NOP16, active compounds read low 0.983 | locus YGR229C, strain SMI1, active compounds read low 1.02 | locus YJR075W, strain HOC1, active compounds read low 1.01 | locus YNL175C, strain NOP13, active compounds read low 0.996 | locus YNL197C, strain WHI3, active compounds read low 1 | locus YNL224C, strain SQS1, active compounds read low 1 | locus YNL322C, strain KRE1, active compounds read low 1.01 | locus YOR083W, strain WHI5 (second series), active compounds read low 1.01 | locus YPL055C, strain LGE1, active compounds read low 1.01 | locus YPL241C, strain CIN2, active compounds read low 1
